Measured values: the supplement of paper PMC11732987, “Enantioselective OTUD7B fragment discovery through chemoproteomics screening and high-throughput optimisation” (Communications Chemistry, 2025)

How the values were obtained:
Test in all cases: log2 ratio of Biotin-Ahx-Ub-VS probe labelling (fragment/DMSO); higher = less target engagement (more negative = stronger competition), active = hit call of the paper (q ≤ 0.05, log2 ratio ≤ -1)
Conditions in all cases: compound concentration: 200 uM; treatment time: 3 h
USP9X = USP9X (UniProt Q93008)
Method in brief: (§1)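 Using Biotin-Ahx-Ub-VS at 0.5 µM final for 1 h, DUBs were labelled in HEK293T lysate (495 µg per sample) that had first been treated in triplicate with fragment at 200 µM or vehicle for 3 h. NeutrAvidin enrichment, LysC and trypsin digestion and diaPASEF LC-MS/MS followed. Spectronaut label-free quantities were global-median-normalised. Values are average log2 fragment/vehicle ratios by unpaired t-test, using proteins with ≥2 unique peptides.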

UniProt O00487 = biological target: UniProt O00487
UniProt O00487, sequence (O00487 whole entry): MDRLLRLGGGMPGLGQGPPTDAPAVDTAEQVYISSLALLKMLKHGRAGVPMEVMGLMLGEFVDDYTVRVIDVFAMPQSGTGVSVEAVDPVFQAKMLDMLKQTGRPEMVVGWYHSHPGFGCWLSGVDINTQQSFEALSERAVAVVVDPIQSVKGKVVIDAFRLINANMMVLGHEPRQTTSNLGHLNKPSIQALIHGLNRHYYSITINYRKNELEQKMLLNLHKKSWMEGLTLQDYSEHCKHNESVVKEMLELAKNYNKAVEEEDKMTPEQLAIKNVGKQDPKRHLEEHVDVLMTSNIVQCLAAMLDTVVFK
Method in brief: as §1

UniProt O00507 = biological target: UniProt O00507
UniProt O00507, sequence (O00507 whole entry): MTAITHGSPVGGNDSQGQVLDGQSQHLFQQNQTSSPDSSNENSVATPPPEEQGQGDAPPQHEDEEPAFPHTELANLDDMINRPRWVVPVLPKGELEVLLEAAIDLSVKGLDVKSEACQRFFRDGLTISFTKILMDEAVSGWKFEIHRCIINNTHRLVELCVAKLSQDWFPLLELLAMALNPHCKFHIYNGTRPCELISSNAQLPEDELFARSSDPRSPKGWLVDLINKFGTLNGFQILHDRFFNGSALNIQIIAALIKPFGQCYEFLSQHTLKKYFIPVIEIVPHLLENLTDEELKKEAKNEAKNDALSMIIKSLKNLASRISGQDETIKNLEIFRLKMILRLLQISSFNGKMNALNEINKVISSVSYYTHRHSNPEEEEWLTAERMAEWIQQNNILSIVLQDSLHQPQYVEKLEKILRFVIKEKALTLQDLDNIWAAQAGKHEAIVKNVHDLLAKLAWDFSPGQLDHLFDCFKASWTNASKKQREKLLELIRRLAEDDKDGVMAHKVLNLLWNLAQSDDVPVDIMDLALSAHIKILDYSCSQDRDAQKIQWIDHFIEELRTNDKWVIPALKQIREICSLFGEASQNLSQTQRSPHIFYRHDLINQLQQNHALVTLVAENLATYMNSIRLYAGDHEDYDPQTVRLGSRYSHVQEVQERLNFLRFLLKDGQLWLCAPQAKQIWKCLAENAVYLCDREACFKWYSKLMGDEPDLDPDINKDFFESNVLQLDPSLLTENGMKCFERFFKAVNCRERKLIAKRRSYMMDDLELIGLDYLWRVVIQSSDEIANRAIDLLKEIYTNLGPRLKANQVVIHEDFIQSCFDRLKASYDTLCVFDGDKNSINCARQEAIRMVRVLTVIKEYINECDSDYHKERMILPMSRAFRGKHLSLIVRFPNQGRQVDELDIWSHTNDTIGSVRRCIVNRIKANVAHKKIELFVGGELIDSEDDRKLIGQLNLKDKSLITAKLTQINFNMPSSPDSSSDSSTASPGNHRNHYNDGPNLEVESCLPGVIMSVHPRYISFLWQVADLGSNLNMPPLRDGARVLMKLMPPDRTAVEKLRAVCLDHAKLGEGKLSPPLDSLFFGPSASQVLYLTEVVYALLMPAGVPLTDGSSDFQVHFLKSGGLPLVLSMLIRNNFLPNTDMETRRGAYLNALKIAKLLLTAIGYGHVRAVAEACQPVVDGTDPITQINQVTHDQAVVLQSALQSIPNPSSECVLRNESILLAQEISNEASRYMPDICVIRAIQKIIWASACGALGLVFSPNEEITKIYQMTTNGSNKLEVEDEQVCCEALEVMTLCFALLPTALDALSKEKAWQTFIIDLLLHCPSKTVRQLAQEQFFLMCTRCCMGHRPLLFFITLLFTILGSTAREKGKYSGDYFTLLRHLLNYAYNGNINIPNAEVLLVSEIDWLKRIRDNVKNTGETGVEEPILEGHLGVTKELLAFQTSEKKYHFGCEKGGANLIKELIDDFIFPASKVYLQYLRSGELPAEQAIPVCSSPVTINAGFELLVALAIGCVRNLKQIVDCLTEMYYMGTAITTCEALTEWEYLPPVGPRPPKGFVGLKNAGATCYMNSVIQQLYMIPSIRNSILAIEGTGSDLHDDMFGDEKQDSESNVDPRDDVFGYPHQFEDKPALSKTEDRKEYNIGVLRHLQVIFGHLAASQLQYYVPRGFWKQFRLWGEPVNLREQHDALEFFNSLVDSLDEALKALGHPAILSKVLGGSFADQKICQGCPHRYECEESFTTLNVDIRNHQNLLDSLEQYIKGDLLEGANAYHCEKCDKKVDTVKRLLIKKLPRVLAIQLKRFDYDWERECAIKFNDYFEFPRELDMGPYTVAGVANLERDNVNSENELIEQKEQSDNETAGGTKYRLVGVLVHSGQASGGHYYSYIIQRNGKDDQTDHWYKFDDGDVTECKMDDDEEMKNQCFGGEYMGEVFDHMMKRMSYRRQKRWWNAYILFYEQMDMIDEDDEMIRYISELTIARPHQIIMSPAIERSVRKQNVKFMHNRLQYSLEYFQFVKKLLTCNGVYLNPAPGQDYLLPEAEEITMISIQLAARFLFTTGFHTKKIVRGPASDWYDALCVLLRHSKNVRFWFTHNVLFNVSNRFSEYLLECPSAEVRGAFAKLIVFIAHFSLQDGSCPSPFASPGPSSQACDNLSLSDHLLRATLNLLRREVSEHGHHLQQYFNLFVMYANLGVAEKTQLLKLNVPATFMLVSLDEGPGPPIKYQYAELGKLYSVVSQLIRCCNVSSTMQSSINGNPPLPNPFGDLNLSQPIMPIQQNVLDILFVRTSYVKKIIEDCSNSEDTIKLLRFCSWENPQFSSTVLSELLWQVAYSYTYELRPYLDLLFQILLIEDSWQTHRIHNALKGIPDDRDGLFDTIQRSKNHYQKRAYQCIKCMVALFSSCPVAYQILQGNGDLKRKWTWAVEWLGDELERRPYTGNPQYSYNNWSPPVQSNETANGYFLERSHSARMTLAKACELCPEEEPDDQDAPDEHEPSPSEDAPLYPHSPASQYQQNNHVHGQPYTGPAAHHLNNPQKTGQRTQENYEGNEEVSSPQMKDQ
Method in brief: as §1

UniProt P51784 = biological target: UniProt P51784
UniProt P51784, sequence (P51784 whole entry): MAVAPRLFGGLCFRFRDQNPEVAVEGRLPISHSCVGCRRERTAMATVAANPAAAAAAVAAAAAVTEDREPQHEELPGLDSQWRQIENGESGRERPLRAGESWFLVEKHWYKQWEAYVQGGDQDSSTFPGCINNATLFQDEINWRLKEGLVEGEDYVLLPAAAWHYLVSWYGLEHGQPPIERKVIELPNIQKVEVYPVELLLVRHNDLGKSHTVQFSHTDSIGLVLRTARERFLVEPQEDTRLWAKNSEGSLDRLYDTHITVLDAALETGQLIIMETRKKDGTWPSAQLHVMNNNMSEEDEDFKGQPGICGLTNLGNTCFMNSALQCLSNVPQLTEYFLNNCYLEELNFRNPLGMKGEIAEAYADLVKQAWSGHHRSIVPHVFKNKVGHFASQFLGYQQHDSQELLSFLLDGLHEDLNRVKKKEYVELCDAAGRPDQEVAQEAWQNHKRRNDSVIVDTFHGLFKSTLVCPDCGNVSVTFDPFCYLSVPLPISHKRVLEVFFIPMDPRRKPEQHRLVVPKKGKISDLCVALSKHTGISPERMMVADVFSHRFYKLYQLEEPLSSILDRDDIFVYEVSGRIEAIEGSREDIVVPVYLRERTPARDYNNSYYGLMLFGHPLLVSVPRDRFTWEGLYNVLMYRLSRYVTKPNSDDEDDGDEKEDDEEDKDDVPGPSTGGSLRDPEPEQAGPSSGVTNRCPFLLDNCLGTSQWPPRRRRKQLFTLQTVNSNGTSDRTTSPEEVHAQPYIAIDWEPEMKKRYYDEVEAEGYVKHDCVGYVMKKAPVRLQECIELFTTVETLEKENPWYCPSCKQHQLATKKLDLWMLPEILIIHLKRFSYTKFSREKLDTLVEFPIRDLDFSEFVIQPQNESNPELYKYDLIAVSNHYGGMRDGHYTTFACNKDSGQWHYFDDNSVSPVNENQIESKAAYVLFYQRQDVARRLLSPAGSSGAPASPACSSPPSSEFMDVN
Method in brief: as §1

UniProt Q5T2D3 = biological target: T1, UniProt Q5T2D3
T1 sequence (whole entry): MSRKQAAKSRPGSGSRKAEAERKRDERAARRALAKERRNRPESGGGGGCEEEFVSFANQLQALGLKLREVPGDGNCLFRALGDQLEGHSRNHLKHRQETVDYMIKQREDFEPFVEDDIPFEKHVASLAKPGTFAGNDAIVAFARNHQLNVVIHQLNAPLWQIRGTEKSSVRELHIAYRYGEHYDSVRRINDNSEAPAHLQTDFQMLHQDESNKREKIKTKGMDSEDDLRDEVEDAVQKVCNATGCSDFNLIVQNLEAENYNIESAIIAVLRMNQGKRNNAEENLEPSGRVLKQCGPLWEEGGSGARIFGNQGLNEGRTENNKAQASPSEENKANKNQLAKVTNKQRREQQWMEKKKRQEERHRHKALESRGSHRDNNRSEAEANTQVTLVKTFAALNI
Method in brief: as §1

UniProt Q8TE49 = biological target: T2, UniProt Q8TE49
T2 sequence (whole entry): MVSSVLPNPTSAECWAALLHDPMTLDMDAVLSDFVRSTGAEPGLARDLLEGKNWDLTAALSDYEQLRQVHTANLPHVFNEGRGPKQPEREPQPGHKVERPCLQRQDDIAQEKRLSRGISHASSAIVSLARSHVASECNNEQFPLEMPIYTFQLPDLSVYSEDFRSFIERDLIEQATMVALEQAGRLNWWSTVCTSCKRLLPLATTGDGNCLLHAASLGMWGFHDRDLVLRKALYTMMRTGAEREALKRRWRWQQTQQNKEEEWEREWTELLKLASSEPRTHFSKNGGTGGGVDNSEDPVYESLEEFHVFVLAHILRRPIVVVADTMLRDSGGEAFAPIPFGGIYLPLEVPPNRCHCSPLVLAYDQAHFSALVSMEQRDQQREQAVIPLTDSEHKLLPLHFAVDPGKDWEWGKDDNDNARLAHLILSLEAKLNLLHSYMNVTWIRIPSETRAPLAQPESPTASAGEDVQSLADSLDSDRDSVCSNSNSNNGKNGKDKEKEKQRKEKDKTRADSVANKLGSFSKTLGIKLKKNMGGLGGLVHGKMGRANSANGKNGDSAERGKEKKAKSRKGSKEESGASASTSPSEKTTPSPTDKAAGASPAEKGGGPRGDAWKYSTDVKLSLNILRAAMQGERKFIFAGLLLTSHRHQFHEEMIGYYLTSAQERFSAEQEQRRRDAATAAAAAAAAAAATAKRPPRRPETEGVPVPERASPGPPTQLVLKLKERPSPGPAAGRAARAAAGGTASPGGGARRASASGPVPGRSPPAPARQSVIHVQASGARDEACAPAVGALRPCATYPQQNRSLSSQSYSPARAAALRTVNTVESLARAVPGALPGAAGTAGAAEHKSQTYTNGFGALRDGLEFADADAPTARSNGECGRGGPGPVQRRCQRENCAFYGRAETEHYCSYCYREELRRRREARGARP
Method in brief: as §1

UniProt Q9P2H5 = biological target: T3, UniProt Q9P2H5
T3 sequence (whole entry): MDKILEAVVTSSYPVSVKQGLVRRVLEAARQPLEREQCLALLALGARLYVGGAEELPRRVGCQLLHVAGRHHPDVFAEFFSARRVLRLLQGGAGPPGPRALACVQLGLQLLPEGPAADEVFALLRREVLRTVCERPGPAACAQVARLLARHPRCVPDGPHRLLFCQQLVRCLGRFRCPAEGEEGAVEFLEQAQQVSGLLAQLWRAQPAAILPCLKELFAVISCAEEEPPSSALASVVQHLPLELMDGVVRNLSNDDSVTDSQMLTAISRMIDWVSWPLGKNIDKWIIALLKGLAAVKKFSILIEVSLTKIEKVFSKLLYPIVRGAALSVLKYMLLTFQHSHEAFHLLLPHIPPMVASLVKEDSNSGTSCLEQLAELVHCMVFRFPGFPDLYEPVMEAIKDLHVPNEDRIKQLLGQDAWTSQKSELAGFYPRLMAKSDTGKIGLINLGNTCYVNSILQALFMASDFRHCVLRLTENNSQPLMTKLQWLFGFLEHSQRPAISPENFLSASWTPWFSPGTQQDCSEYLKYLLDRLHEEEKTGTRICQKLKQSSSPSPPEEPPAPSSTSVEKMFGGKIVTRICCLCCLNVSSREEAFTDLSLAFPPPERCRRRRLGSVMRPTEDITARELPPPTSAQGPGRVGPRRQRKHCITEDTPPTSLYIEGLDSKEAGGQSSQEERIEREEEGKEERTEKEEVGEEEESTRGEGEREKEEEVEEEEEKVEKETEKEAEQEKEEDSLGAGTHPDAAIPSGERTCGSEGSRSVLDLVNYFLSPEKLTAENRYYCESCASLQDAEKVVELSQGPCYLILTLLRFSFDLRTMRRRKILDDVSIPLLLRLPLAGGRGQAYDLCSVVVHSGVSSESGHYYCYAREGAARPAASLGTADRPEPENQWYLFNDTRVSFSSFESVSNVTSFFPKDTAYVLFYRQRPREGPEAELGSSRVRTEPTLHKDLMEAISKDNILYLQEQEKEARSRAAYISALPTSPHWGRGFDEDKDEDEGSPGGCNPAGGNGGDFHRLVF
Method in brief: as §1

UniProt Q9UGI0 = biological target: T4, UniProt Q9UGI0
T4 sequence (whole entry): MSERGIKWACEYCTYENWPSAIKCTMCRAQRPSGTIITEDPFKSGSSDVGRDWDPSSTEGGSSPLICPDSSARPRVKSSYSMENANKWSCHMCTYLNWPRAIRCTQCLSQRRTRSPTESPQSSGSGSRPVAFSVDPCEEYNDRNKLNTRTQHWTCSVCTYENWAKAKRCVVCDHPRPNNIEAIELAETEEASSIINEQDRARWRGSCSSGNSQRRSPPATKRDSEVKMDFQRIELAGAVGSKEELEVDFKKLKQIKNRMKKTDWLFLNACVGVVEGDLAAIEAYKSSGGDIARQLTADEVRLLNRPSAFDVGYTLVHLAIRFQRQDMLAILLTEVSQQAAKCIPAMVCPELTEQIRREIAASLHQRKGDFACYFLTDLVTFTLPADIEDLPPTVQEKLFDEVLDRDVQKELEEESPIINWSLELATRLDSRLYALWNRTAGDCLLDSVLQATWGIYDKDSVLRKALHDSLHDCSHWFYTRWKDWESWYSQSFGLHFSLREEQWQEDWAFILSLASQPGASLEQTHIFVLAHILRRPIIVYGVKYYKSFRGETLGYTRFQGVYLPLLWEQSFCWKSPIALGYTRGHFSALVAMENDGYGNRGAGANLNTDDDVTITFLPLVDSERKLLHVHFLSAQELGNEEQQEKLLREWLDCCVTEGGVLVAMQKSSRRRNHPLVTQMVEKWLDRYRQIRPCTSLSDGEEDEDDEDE
Method in brief: as §1

YOD1 = biological target: T5, YOD1 (UniProt Q5VVQ6)
T5 sequence (whole entry): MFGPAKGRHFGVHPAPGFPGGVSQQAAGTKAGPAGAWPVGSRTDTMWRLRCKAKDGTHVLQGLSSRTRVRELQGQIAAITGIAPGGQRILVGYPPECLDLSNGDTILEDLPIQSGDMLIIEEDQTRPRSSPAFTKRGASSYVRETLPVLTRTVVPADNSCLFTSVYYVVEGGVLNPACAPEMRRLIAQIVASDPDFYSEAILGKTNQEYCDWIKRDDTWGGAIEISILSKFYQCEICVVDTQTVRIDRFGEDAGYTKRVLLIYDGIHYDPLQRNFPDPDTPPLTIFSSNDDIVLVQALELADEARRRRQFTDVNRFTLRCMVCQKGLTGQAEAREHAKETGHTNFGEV
Method in brief: as §1

Measured: log2 ratio of Biotin-Ahx-Ub-VS probe labelling

O=C(CCl)N1CCCCC12CCOCC2
inactive: USP9X -0.584 | UniProt O00487 -0.282 | UniProt O00507 -0.561 | UniProt P51784 -0.343 | UniProt Q5T2D3 -0.414 | UniProt Q8TE49 -0.444 | UniProt Q9P2H5 -0.444 | UniProt Q9UGI0 -0.517 | YOD1 -0.518
